Read-outs that look alike come from different tables or passages of the source.
Columns and labels:
ZAK = details: concentration: 1 μM, replicates: in singlicate; n = 1
ZAP70 = details: concentration: 1 μM, replicates: in singlicate; n = 1
p38-alpha = system: T1, p38-alpha; details: n = 1
T1 construct: gene MAPK14

p38-beta = system: T2, p38-beta; details: concentration: 1 μM, replicates: in singlicate; n = 1
T2 construct: gene MAPK11

p38-delta = details: concentration: 1 μM, replicates: in singlicate; n = 1
p38-gamma = system: T3, p38-gamma; details: concentration: 1 μM, replicates: in singlicate; n = 1
T3 construct: gene MAPK12

[1] = concentration: 1 μM, replicates: in singlicate
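Note: KINOMEscan kinase panel screen.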

NCCC(NC(=O)c1cc(Br)c(-c2ccnc3[nH]ccc23)s1)c1ccccc1.O=C(O)C(F)(F)F.O=C(O)C(F)(F)F (stereo not drawn) [GSK1307810]
%Inh (ZAK): 10% | %Inh (ZAP70): 0% | %Inh (p38-alpha; [1]): 8% | %Inh (p38-beta): 0% | %Inh (p38-delta): 21% | %Inh (p38-gamma): 0%

Cn1cc(-c2cnc(N)c3c(-c4ccc5c(c4)CCN5C(=O)Cc4ccccc4)csc23)cn1 [GSK2593074]
%Inh (ZAK): 59% | %Inh (ZAP70): 0% | %Inh (p38-alpha; [1]): 8% | %Inh (p38-beta): 1% | %Inh (p38-delta): 0% | %Inh (p38-gamma): 14%

CSc1ccc(NC2=C(c3ccc(Cl)cc3)C(=O)NC2=O)cc1 [SB-317658]
%Inh (ZAK): 28% | %Inh (ZAP70): 0% | %Inh (p38-alpha; [1]): 0% | %Inh (p38-beta): 12% | %Inh (p38-delta): 11% | %Inh (p38-gamma): 0%

COc1cc(Nc2ccnc3cc(-c4ccncc4)ccc23)cc(OC)c1OC.Cl [GW494610]
%Inh (ZAK): 49% | %Inh (ZAP70): 8% | %Inh (p38-alpha; [1]): 52% | %Inh (p38-beta): 66% | %Inh (p38-delta): 2% | %Inh (p38-gamma): 0%

CN(C)CCNS(=O)(=O)c1ccc(-c2ccnc3[nH]ccc23)cc1 [GSK977620]
%Inh (ZAK): 83% | %Inh (ZAP70): 0% | %Inh (p38-alpha; [1]): 0% | %Inh (p38-beta): 1% | %Inh (p38-delta): 39% | %Inh (p38-gamma): 0%

COc1cccc(C2=C(Nc3cccc(O)c3)C(=O)NC2=O)c1 [SB-390771]
%Inh (ZAK): 38% | %Inh (ZAP70): 5% | %Inh (p38-alpha; [1]): 0% | %Inh (p38-beta): 0% | %Inh (p38-delta): 45% | %Inh (p38-gamma): 18%

CC(C)NCC(Cc1ccccc1)NC(=O)c1cc(Br)c(-c2ccnc3[nH]ccc23)s1.Cl.Cl (stereo not drawn) [GSK1383281]
%Inh (ZAK): 73% | %Inh (ZAP70): 0% | %Inh (p38-alpha; [1]): 0% | %Inh (p38-beta): 0% | %Inh (p38-delta): 16% | %Inh (p38-gamma): 0%

Cc1ccc(O)cc1Nc1ccnc2cc(-c3ccc(CN4CCCCC4)o3)ccc12 [GW557777]
%Inh (ZAK): 75% | %Inh (ZAP70): 0% | %Inh (p38-alpha; [1]): 15% | %Inh (p38-beta): 6% | %Inh (p38-delta): 0% | %Inh (p38-gamma): 18%

Nc1ncc(-c2cn[nH]c2)c2scc(-c3ccc4c(c3)CCN4C(=O)Cc3ccccc3)c12 [GSK2593067]
%Inh (ZAK): 50% | %Inh (ZAP70): 4% | %Inh (p38-alpha; [1]): 0% | %Inh (p38-beta): 0% | %Inh (p38-delta): 15% | %Inh (p38-gamma): 0%

Fc1cc(Cl)ccc1Nc1ccnc2cc(-c3ccc(CN4CCOCC4)o3)ccc12 [GW560109]
%Inh (ZAK): 50% | %Inh (ZAP70): 3% | %Inh (p38-alpha; [1]): 28% | %Inh (p38-beta): 0% | %Inh (p38-delta): 25% | %Inh (p38-gamma): 0%

COc1cc(Nc2nccc(N3CCC(NS(=O)(=O)c4ccc(NC(C)=O)cc4)CC3)n2)cc(OC)c1OC [GSK1379825]
%Inh (ZAK): 64% | %Inh (ZAP70): 5% | %Inh (p38-alpha; [1]): 0% | %Inh (p38-beta): 52% | %Inh (p38-delta): 11% | %Inh (p38-gamma): 0%

Cc1ccc(C)c(NC(=O)Nc2ccc(C)c(-c3ccc(C(=O)Nc4ccncc4)cc3)c2)c1 [GSK1398473]
%Inh (ZAK): 70% | %Inh (ZAP70): 0% | %Inh (p38-alpha; [1]): 0% | %Inh (p38-beta): 0% | %Inh (p38-delta): 38% | %Inh (p38-gamma): 0%

Cl.O=C(Nc1ccc(Oc2ccc3[nH]c(NC(=O)c4ccco4)nc3c2)cc1)Nc1cc(C(F)(F)F)ccc1F [GW683134]
%Inh (ZAK): 99.2% | %Inh (ZAP70): 0% | %Inh (p38-alpha; [1]): 65% | %Inh (p38-beta): 74% | %Inh (p38-delta): 39% | %Inh (p38-gamma): 0%

COc1ccc(C)c(Nc2ccnc(Nc3ccc(-c4cnc[nH]4)cc3)n2)c1.Cl [GW784041]
%Inh (ZAK): 92.4% | %Inh (ZAP70): 0% | %Inh (p38-alpha; [1]): 0% | %Inh (p38-beta): 14% | %Inh (p38-delta): 11% | %Inh (p38-gamma): 42%

Nc1cccc(-c2ccc3c(N)n[nH]c3c2)c1 [GSK2193613]
%Inh (ZAK): 11% | %Inh (ZAP70): 0% | %Inh (p38-alpha; [1]): 6% | %Inh (p38-beta): 0% | %Inh (p38-delta): 17% | %Inh (p38-gamma): 45%

CN(c1ccc(NC(=O)N2CCN(CCCN3CCOCC3)CC2)cc1)c1ccnc(Nc2ccc(CS(C)(=O)=O)cc2)n1.Cl [GW830899]
%Inh (ZAK): 5% | %Inh (ZAP70): 0% | %Inh (p38-alpha; [1]): 9% | %Inh (p38-beta): 0% | %Inh (p38-delta): 0% | %Inh (p38-gamma): 41%

Cc1nn2c(=O)cc(N3CCO[C@H](C)C3)nc2n1Cc1cccc(Cl)c1Cl [GSK2373693]
%Inh (ZAK): 15% | %Inh (ZAP70): 0% | %Inh (p38-alpha; [1]): 66% | %Inh (p38-beta): 0% | %Inh (p38-delta): 15% | %Inh (p38-gamma): 0%

O=C(Nc1c(F)cccc1F)c1cc(C(=O)c2ccccc2F)c[nH]1 [GSK1326180]
%Inh (ZAK): 0% | %Inh (ZAP70): 0% | %Inh (p38-alpha; 1 µM): 47% | %Inh (p38-beta): 15% | %Inh (p38-delta): 0% | %Inh (p38-gamma): 7%

CCNC(=O)/C=C/c1n[nH]c2cc(Sc3ccccc3C(=O)NC)ccc12
%Inh (ZAK): 48% | %Inh (ZAP70): 0% | %Inh (p38-alpha; [1]): 13% | %Inh (p38-beta): 11% | %Inh (p38-delta): 18% | %Inh (p38-gamma): 16%

Cc1ccccc1CC(=O)N1CCc2cc(-c3cn(C)c4ncnc(N)c34)ccc21 [GSK2603346]
%Inh (ZAK): 0% | %Inh (ZAP70): 0% | %Inh (p38-alpha; [1]): 0% | %Inh (p38-beta): 0% | %Inh (p38-delta): 27% | %Inh (p38-gamma): 0%

Cl.Cl.NC(CNC(=O)c1cc(Br)c(-c2ccnc3[nH]ccc23)s1)c1ccccc1 (stereo not drawn) [GSK1322949]
%Inh (ZAK): 11% | %Inh (ZAP70): 0% | %Inh (p38-alpha; [1]): 23% | %Inh (p38-beta): 0% | %Inh (p38-delta): 14% | %Inh (p38-gamma): 50%

COc1ccc(NC(=O)c2ccoc2)cc1-c1ccc(C(=O)NCC2CC2)cc1 [GW810437]
%Inh (ZAK): 2% | %Inh (ZAP70): 36% | %Inh (p38-alpha; [1]): 10% | %Inh (p38-beta): 1% | %Inh (p38-delta): 0% | %Inh (p38-gamma): 0%

O=C(Nc1n[nH]c2cc(-c3cccs3)ccc12)C1CC1 [SB-731284]
%Inh (ZAK): 22% | %Inh (ZAP70): 12% | %Inh (p38-alpha; [1]): 0% | %Inh (p38-beta): 0% | %Inh (p38-delta): 0% | %Inh (p38-gamma): 22%

CN(C)CCOc1ccc(-c2cc(-c3ccc(Cl)c(O)c3)c(-c3ccncc3)[nH]2)cc1.Cl.Cl [SB-684387]
%Inh (ZAK): 20% | %Inh (ZAP70): 20% | %Inh (p38-alpha; [1]): 54% | %Inh (p38-beta): 70% | %Inh (p38-delta): 19% | %Inh (p38-gamma): 23%

COC(=O)Nc1nc2ccc(Oc3ccc(CC(=O)Nc4cc(C(F)(F)F)ccc4F)cc3)cc2[nH]1 [GW680903]
%Inh (ZAK): 91.6% | %Inh (ZAP70): 38% | %Inh (p38-alpha; [1]): 6% | %Inh (p38-beta): 0% | %Inh (p38-delta): 47% | %Inh (p38-gamma): 0%

CN(c1ccc(NC(=O)Nc2cccc(Cl)c2)cc1)c1ccnc(N)n1.Cl [GW830707]
%Inh (ZAK): 0% | %Inh (ZAP70): 0% | %Inh (p38-alpha; [1]): 0% | %Inh (p38-beta): 6% | %Inh (p38-delta): 0% | %Inh (p38-gamma): 0%

CCn1c(-c2nonc2N)nc2c(-c3ccccc3)ncc(OCCCN)c21.O=C(O)C(F)(F)F.O=C(O)C(F)(F)F [GSK260205]
%Inh (ZAK): 0% | %Inh (ZAP70): 0% | %Inh (p38-alpha; [1]): 99.5% | %Inh (p38-beta): 65% | %Inh (p38-delta): 26% | %Inh (p38-gamma): 2%

CC(C)c1nc(-c2ccc(F)c(NS(=O)(=O)c3c(F)cccc3F)c2)c(-c2ccnc(Nc3ccc(N4CCOCC4)nc3)n2)s1 [GSK1804250]
%Inh (ZAK): 98.3% | %Inh (ZAP70): 0% | %Inh (p38-alpha; [1]): 96% | %Inh (p38-beta): 38% | %Inh (p38-delta): 57% | %Inh (p38-gamma): 1%

CN1CCN(Cc2ccc(NC(=O)Nc3ccc(N(C)c4ccnc(Nc5ccc(CS(C)(=O)=O)cc5)n4)cc3)cc2)CC1.Cl [GW827654]
%Inh (ZAK): 21% | %Inh (ZAP70): 52% | %Inh (p38-alpha; [1]): 0% | %Inh (p38-beta): 0% | %Inh (p38-delta): 0% | %Inh (p38-gamma): 48%

COc1cccc2c(-c3ccncc3)c(-c3ccc(F)cc3)nn12 [GW468513]
%Inh (ZAK): 16% | %Inh (ZAP70): 9% | %Inh (p38-alpha; [1]): 99.9% | %Inh (p38-beta): 82% | %Inh (p38-delta): 34% | %Inh (p38-gamma): 0%

CS(=O)(=O)c1cccc(CNc2nc(Nc3ccc4c(c3)CCC(=O)N4)ncc2C(F)(F)F)c1
%Inh (ZAK): 0% | %Inh (ZAP70): 43% | %Inh (p38-alpha; [1]): 3% | %Inh (p38-beta): 0% | %Inh (p38-delta): 8% | %Inh (p38-gamma): 4%

Cc1cccc(Nc2nc(N[C@H]3CCCC[C@H]3N)ncc2C(N)=O)c1.Cl [GSK986310]
%Inh (ZAK): 0% | %Inh (ZAP70): 92.9% | %Inh (p38-alpha; [1]): 0% | %Inh (p38-beta): 0% | %Inh (p38-delta): 45% | %Inh (p38-gamma): 0%

Cc1cc(-c2c(-c3ccc(F)cc3)ncn2CCCN2CCOCC2)nc(N)n1 [SB-222517]
%Inh (ZAK): 13% | %Inh (ZAP70): 15% | %Inh (p38-alpha; [1]): 22% | %Inh (p38-beta): 17% | %Inh (p38-delta): 0% | %Inh (p38-gamma): 27%

CCOc1nccc(-c2c(-c3ccc(F)cc3)ncn2C2CCNCC2)n1 [SB-249175]
%Inh (ZAK): 15% | %Inh (ZAP70): 32% | %Inh (p38-alpha; [1]): 99.3% | %Inh (p38-beta): 100% | %Inh (p38-delta): 4% | %Inh (p38-gamma): 43%
